# M1 PAM: human M1 muscarinic receptor positive allosteric modulators, primary screen, CHO-K1 cells, Fluo-8 calcium fluorescence, 1536-well; Muscarinic acetylcholine receptor M1 (Homo sapiens), P11229; CHO-K1 hM1, ACh EC20; 0% = ACh EC20, 100% = maximal ACh; activation, % at 3 µM; 360,000 tested, 0.088% active; in the data active means activation above about 19%, passing the limit was not always enough
# Myeloid diff MLP: induction of myeloid progenitor differentiation, primary screen, cell-based, flow cytometry, MLPCN library; 360,000 tested, 1% active; calls only at 10 µM; ER-HoxA9 myeloid progenitors, lysozyme-GFP differentiation;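 active means normalized GFP-positive differentiation at or above the plate's own cutoff, the solvent-only control mean plus 3 SD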;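 further: cells exposed to compound for four days before flow analysis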
# M1 antag: human M1 muscarinic receptor antagonists, primary screen, CHO-K1 cells, Fluo-8 calcium fluorescence, 1536-well; CHO-K1 hM1, ACh EC80 antagonist; Muscarinic acetylcholine receptor M1 (Homo sapiens), P11229; AID 588852, 2011; inhibition, % at 3 µM; 360,000 tested, 1.3% active;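 active means percent inhibition above its own plate's cutoff, namely the mean of that plate's compound wells plus 3 SD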;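 further: peak over basal fluorescence ratio during 140 s after agonist addition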
# M1 ag: human M1 muscarinic receptor agonists, primary screen, Fluo-8 calcium fluorescence, CHO-K1 cells, HTS; Muscarinic acetylcholine receptor M1 (Homo sapiens), P11229; CHO-K1 hM1, agonist mode; 0% DMSO, 100% acetylcholine EC100; activation, % at 3 µM; 360,000 tested, 0.33% active; AID 588814, 2011;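 active means activation above the run's mean compound activation plus 3 SD, cut at about 16% in these data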;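 further: peak over basal fluorescence ratio within a 140 s kinetic read after compound addition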
# ATG4B inhibitor: ATG4B protease inhibitors, primary screen, biochemical, fluorescence, uHTS | 340,000 tested, 0.51% active | inhibition, % at 8.33 µM | AID 504462, 2011 | ATG4B cleavage of LC3-PLA2, NBD-HPC fluorescence, 1 h; in the data active means inhibition above about 40%
# Target sequence (Q9Y4P1 whole entry, looked up): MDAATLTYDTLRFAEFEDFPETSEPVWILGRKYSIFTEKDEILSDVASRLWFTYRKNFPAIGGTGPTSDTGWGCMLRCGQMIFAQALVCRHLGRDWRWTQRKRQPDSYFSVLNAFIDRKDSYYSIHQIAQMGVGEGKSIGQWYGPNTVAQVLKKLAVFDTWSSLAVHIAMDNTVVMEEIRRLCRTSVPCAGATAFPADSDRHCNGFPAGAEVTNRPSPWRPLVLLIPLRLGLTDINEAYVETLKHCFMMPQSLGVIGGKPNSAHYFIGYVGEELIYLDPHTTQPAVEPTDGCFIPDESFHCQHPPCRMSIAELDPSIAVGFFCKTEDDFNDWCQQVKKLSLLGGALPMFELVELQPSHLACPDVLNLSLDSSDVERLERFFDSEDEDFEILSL
# SKN-1 block: suppressors of acrylamide-induced Pgst-4::GFP reporter in worms, primary screen, SKN-1 inhibitor project, whole organism, uHTS, GFP/RFP fluorescence ratio, strain VP596; inhibition, % at 21.8 µM; 360,000 tested, 0.49% active; C. elegans VP596 Pgst-4::GFP/RFP ratio, 24 h; AID 624304, 2012;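 active means interference check ratio from 0.5 to 1.5 plus GFP to RFP signal ratio inhibition reaching or exceeding a fixed threshold, cut at about 30% in these data, passing the limit was not always enough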
# Myeloid diff: inducers of myeloid progenitor differentiation, confirmation, cell-based, GFP/Mac1 flow cytometry, cherry pick 01; shares compounds with Myeloid diff MLP; ER-HoxA9 myeloid progenitors, GFP/Mac1 double-positive flow; calls only; 2,300 tested, 2% active;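 active means share of green or green-and-red cells above 9 and 9% in run 1 or 4 and 3% in run 2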
# GFP autofluor: counter-screen for myeloid differentiation promoters: compound fluorescence. shares compounds with Myeloid diff MLP. ER-HoxA9 myeloid progenitors, no estrogen, GFP autofluorescence flow cytometry; vehicle wells 0%, positive control 100%. fluorescence response, % (no concentration beside the values). 2,300 tested, 7.4% active. AID 651707;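 active means over 5% cells positive for green fluorescent reporter, or over 2% positive for both it and APC stain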
# Calls only; i = inactive; ? = inconclusive; nt = not tested or not shown; + = active, no number. Only some compounds are listed: those with a hit (about 3.5% of all), similar ones and a draw of the others.
SMILES,M1 PAM,Myeloid diff MLP,M1 antag,M1 ag,ATG4B inhibitor,SKN-1 block,Myeloid diff,GFP autofluor
Cc1nc2ccc(C(=O)N(C)Cc3ccccc3)cn2c1N(C)C(=O)CCc1ccccc1,i,i,i,i,nt,i,nt,nt
O=C(c1cc2c(s1)-c1ccccc1OC2)N1CCCC1,i,i,i,i,i,i,i,i
Cc1cc(C(=O)CN2C(=O)CCC2=O)c(C)n1Cc1ccccc1,i,+,i,i,i,i,i,i
CCc1nnc(NC(=O)CCS(=O)(=O)Cc2ccccc2)s1,i,+,i,i,i,i,i,i
COCCCN1C(=O)C(=O)/C(=C(/O)c2ccc(OC(C)C)cc2)C1c1ccncc1 (centres undefined),i,i,i,i,i,i,i,i
CCn1nnnc1SCC(=O)N1CCCc2ccccc21,i,i,i,i,i,i,i,i
CCC(=O)Nc1cccc(NC(=O)CSc2nnc(C3CC3)n2C)c1,i,i,i,i,i,i,i,i
C=C(C)[C@@H]1C2=CC(C(=O)OC)=C(C[C@H](C(=C)C)[C@H]3O[C@H]3C3=C[C@H]1OC3=O)O2,i,i,i,i,nt,i,i,i
CCN(Cc1ccccc1)S(=O)(=O)c1c(C(=O)N2CCCC2)c(C)n(C)c1C,i,i,i,i,i,i,nt,nt
CCN(C[C@H]1N[C@@](CC)(C(=O)OC)[C@H]2C(=O)N(Cc3ccccc3)C(=O)[C@@H]12)S(=O)(=O)c1ccc(OC)cc1,i,i,i,i,i,i,i,i
Cc1ccc(-c2cnc3c(c2)C(=O)N([C@H](C)CO)C[C@@H](C)[C@@H](CN(C)C(=O)Cc2ccccc2)O3)cc1,i,i,i,i,nt,i,i,i
CC1Cc2ccccc2N1C(=O)Cn1nnc(-c2ccccc2NC(=O)C2CCC2)n1 (centres undefined),i,i,i,i,i,i,i,i
Cc1cc(C(F)(F)F)nc(SCC(=O)c2cccc([N+](=O)[O-])c2)n1,i,i,i,i,i,i,i,i
COCCN1C(=O)COc2ccccc2C1C(=O)NC(C)(C)C (centres undefined),nt,i,nt,nt,nt,i,nt,nt
C#CCN(C[C@H]1[C@H](OC(=O)NC2CCCC2)[C@H](OC(=O)NC2CCCC2)C[C@@H](C(=O)OC)[C@H]1C(=O)OC)S(=O)(=O)c1ccc(C)cc1,i,i,i,i,nt,i,nt,nt
Cc1ccc(S(=O)(=O)N2CCN(S(=O)(=O)c3ccc(C)cc3)C3OCCOC32)cc1 (centres undefined),i,i,i,i,i,i,i,i
COc1ccc(NC(=O)COC(=O)c2cccc(S(=O)(=O)N(C)C)c2)cc1,i,i,i,i,i,i,nt,nt
CC(Oc1cccc(Br)c1)C(=O)NNC(=O)c1ccccn1 (centres undefined),i,+,i,i,i,i,i,i
O=C(O)c1cc([N+](=O)[O-])ccc1Nc1ccccc1,i,?,i,i,i,i,nt,nt
CS(=O)(=O)Nc1cccc(C2=NN(S(C)(=O)=O)C(c3ccc4c(c3)OCO4)C2)c1 (centres undefined),i,i,i,i,i,i,nt,nt
CCCCCC(=O)N1C[C@@H](O)[C@H](n2cc(-c3ccc(F)cc3)nn2)C[C@@H]1c1ccc(OC)cc1,i,i,i,i,nt,i,i,i
O=S(=O)(Nc1nc2ccccc2nc1NCCO)c1cccc(Cl)c1,i,i,i,i,i,i,i,i
O=C(CN1CCN(c2ncccn2)CC1)Nc1ccccc1-n1cccc1,i,+,i,i,i,i,i,i
COc1ccc(O)c(C(=O)c2cnn(C(=O)c3cccc(N(C)C)c3)c2)c1,i,i,i,i,i,i,nt,nt
O=[N+]([O-])c1cccc(NC(=S)N2CCc3ccccc32)c1,i,i,i,i,i,i,i,i
SMILES,M1 PAM,Myeloid diff MLP,M1 antag,M1 ag,ATG4B inhibitor,SKN-1 block,Myeloid diff,GFP autofluor
CCCCN(C(=O)C1CCCO1)c1c(N)n(CCC)c(=O)[nH]c1=O (centres undefined),i,i,i,i,i,i,nt,nt
COc1cc(C(=O)NNC(=O)c2cc(-c3ccccc3)n[nH]2)cc(OC)c1C,i,i,i,i,i,i,i,i
O=C(NCCSc1ccccn1)c1ccc(Cl)cc1,i,i,i,i,i,i,nt,nt
COc1cc2c(cc1OC)-c1cc3ccc4c(c3c[n+]1CC2)OCO4,i,+,i,i,i,i,+,i
CCc1ccc(NC(=O)CSCc2ccc(C(=O)O)cc2)cc1,i,i,i,i,i,i,i,i
c1ccc(-c2sc3ccccc3c2-c2ccc(OCCN3CCCC3)cc2)cc1,i,i,i,i,i,i,i,i
COCC(=O)N(C)C[C@H]1Oc2ncc(C#C[C@H](C)O)cc2C(=O)N([C@@H](C)CO)C[C@H]1C,i,+,i,i,nt,i,i,i
Oc1cccc(Nc2nc(O)c(/C=C3\C=Nc4ccccc43)s2)c1,i,+,i,i,i,i,i,i
CCCn1c(NC(=O)c2ccccc2)nc2ccccc21,i,i,i,i,i,i,nt,nt
Cc1cc(C)c2c(N)c3ccccc3nc2n1,i,i,i,i,i,i,nt,nt
O=C(c1cccs1)N1C[C@@H](n2cc(-c3ccc(F)cc3)nn2)[C@H](O)C[C@@H]1c1ccc(Cl)cc1,i,i,i,i,nt,i,i,i
COC(=O)[C@H](CCSC)NC(=O)NCc1cccs1,i,i,i,i,i,i,i,i
CC12CCC(=O)N1C(C(=O)N1CCN(c3ccc([N+](=O)[O-])cc3)CC1)CS2 (centres undefined),i,i,i,i,i,i,nt,nt
Cc1nonc1C(=O)N1CCCC(N2CCN(c3ccc(F)cc3)CC2)C1 (centres undefined),i,i,i,i,i,i,nt,nt
CCCCN(C=O)c1c(CC)nc2c(OCC3CCCCC3)cccn12,i,i,i,i,nt,i,nt,nt
Nc1nc(-c2ccc(F)cc2)cc(C(F)(F)F)n1,i,i,i,i,i,i,i,i
C=CC[C@H](CC(=O)N(CCO)Cc1ccccc1)C(=O)N[C@@H](COC(=O)[C@@H](CC=C)Cc1ccc(F)cc1)Cc1c[nH]c2ccccc12,i,i,i,i,i,i,i,i
CCCc1nnc(NC(=O)CCS(=O)(=O)Cc2ccccc2)s1,i,?,i,i,i,i,nt,nt
CCc1nc2ccc(C(=O)Nc3ccc4c(c3)OCC(=O)N4)cn2c1N(C)C(=O)Cc1ccccc1,i,i,i,i,nt,i,nt,nt
O[C@@H]1CN(CC2CCCCC2)[C@@H](c2ccc(Cl)cc2)C[C@H]1n1cc(-c2ccc(F)cc2)nn1,i,i,i,i,nt,i,nt,nt

# Compound activity from PubChem BioAssay.
